# Hits are enriched below; roughly 4.5% of the tested compounds scored in any of these assays.
# Jurkat NFkB inh – inhibitors of induced NF-kB luciferase reporter, primary screen, TCR NF-kB activation inhibitor project, cell-based, luminescence, uHTS. Jurkat, PMA/ionomycin-induced NF-kB luciferase reporter. inhibition, % at 4 µM. 330,000 compounds, 0.53% hits. AID 435003, 2010; in the data active means inhibition above about 50%
# Beta apoptosis – inhibitors of cytokine-induced beta cell apoptosis, primary screen, luminescence. INS-1E cytokine-induced death, ATP luminescence, 48 h; percent of positive-control rescue, neutral wells zero. protection from apoptosis, % (concentration not given with the values). 300,000 compounds, 0.8% hits. AID 435005, 2010;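 active means Every replicate reaches about 75%, or at least half do and their mean reaches it too, limit read from the data; inconclusive means At least half of replicates reach the limit but their mean does not; inactive means Under half of replicates reach the limit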;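 further: 0% = cytokine-treated negative control wells and 100% = positive control rescue; higher means more ATP so stronger rescue from cytokine killing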
# CSC inhib – cancer stem cell viability inhibitors, primary screen, luminescence. inhibition, % at 7.5 µM. cancer stem cell-like cells viability. AID 2717, 2010. 300,000 compounds, 1.1% hits; in the data active means inhibition above about 75%; inconclusive means no clear call, values can overlap the other calls; tested in HMLE shEcad cells
# Mdm2 MdmX PPI – inhibitors of human Mdm2-MdmX association, primary screen, cell-based, luminescence, split luciferase, SaOS-2, uHTS. inhibition, % at 8 µM. AID 485346, 2010. 330,000 compounds, 3% hits. Protein Mdm4 (Homo sapiens) + E3 ubiquitin-protein ligase Mdm2 (Homo sapiens), …. SaOS-2 split-luciferase Mdm2/MdmX complementation;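 active means inhibition of at least 50% at 8 µM in the primary screen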
# 697 NFkB inh – inhibitors of PMA/ionomycin-induced NF-kB reporter, 697 cells, primary screen, B-cell NF-kB inhibitor project, cell-based, luminescence, uHTS; 697 B-cell NF-kB luciferase reporter, 16 h; 330,000 compounds, 0.33% hits; inhibition, % at 4 µM; AID 435022, 2010; in the data active means inhibition above about 35%
# Gli-Sufu antag – Gli-Sufu pathway antagonists, primary screen, luciferase luminescence, Sufu-KO-LIGHT cells, uHTS; Sufu-KO-LIGHT fibroblasts, Gli luciferase reporter luminescence; inhibition, % at 5 µM; 340,000 compounds, 0.74% hits;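 active means inhibition above about 55%, limit read from the data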;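 further: 0% = DMSO-treated cells and 100% = wells with medium but no cells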
# An asterisk follows results filed as active; ? = inconclusive; . = no result given.
SMILES,Jurkat NFkB inh,Beta apoptosis,CSC inhib,Mdm2 MdmX PPI,697 NFkB inh,Gli-Sufu antag
CCC1CCCCN1C(=O)c1cc(COc2ccc(-n3cncn3)cc2)on1 (centres undefined),6,104*,-13,7,1,49
Clc1ccc(-c2cccs2)nn1,4,-6,.,-15,-22,28
CC(C)NC(=O)N(C)C[C@@H]1Oc2c(NC(=O)C3CCOCC3)cccc2C(=O)N([C@@H](C)CO)C[C@H]1C,6,-3,-24,4,3,-3
O=[N+]([O-])c1ccc(CN2CCCCCC2)cc1,6,0,0,1,7,22
CCc1ccccc1NC(=O)C1(S(=O)(=O)c2ccc(C)cc2)CC1,4,-7,.,3,16,2
Cc1ccc(-n2ccc(=O)c(C(=O)Nc3ccc(S(=O)(=O)Nc4onc(C)c4C)cc3)n2)cc1,-13,-6,4,-7,8,-10
CCc1ccc(NC(=S)NC2CCN(Cc3ccccc3)CC2)cc1,-13,0,20,24,-15,31
CNC(=O)C1C(=S)NC(N)=C(C#N)C1c1ccccc1 (centres undefined),14,15,112*,11,18,11
O=c1c(O)c(-c2ccccc2)oc2ccccc12,.,.,.,.,.,-9
C=CCn1c(SCCC)nc2sc3c(c2c1=O)CCc1ccccc1-3,-10,6,83*,-1,-9,10
Nc1[nH]n(-c2ccccc2)c(=O)c1N=Nc1ccc2c(c1)OCO2,-60,15,113*,-169,-101,-19
Cn1c(-c2ccsc2)c(-c2cccs2)c2cc(Br)ccc21,-6,-14,80*,29,0,-10
COc1ccc(S(=O)(=O)N(C(=O)c2ccco2)c2cc3sc(=O)oc3c3ccccc23)cc1,8,98*,62,47,-24,4
CCOC(=O)[C@@H]1[C@H]2COc3cc(OC)ccc3[C@@H]2N2C(=O)N(c3ccccc3)C(=O)[C@]12C,-9,-8,-16,11,2,-7
O=C(COC(=O)C12CC3CC(CC(Br)(C3)C1)C2)Nc1ccc2[nH]c(=O)[nH]c2c1,14,.,1,14,7,-9
Cc1ccc(OCCCCN2CCCCC2)c(C)c1,7,-4,17,8,0,1
COc1cc(C(=O)NC(=S)NNC(=O)c2cnccn2)cc(OC)c1OC,1,82*,36,49,28,4
Cc1ccc(NC(=O)Cc2ccccc2F)cc1S(=O)(=O)N1CCCCCC1,2,9,3,21,-25,4
CCCC(/C=C/c1ccc(OC(C)=O)cc1)=C1/c2ccccc2C(=O)N1c1ccccc1,5,-3,112*,33,-15,-2
CCn1c(SCC(=O)N2CCN(c3ccc(Cl)cc3)CC2)nc2ccccc2c1=O,7,-6,4,7,6,8
CCOC(=O)N1CCN(c2ccc(C(=O)c3cccc(F)c3)cc2)CC1,-17,-2,76*,-29,-38,-13
COc1ccc(-c2cc([C@H]3[C@@H]4C=CCC[C@@]4(C)C(=O)N3Cc3ccccc3)ccc2F)cc1,14,-3,122*,1,15,-10
Cc1ccc(NC(=O)c2ccc(Cl)c(N3C(=O)C=CC3=O)c2)cc1,-24,-6,79*,-2,-51,10
COc1ccc(-c2noc(-c3ccccc3-c3ccccc3)n2)cc1OC,0,5,80*,18,20,34
c1cn2c(NC3CCCCC3)c(-c3ccc(SC4CCCCC4)cc3)nc2cn1,10,0,126*,37,-17,7
SMILES,Jurkat NFkB inh,Beta apoptosis,CSC inhib,Mdm2 MdmX PPI,697 NFkB inh,Gli-Sufu antag
CC1CCN(c2ccc(NC(=O)c3ccc([N+](=O)[O-])o3)cc2)CC1,19,85*,100*,46,-48,25
COc1ccc(C2=Nn3c(nnc3C3CCCCC3)SC2)cc1OC,16,-9,-10,49,0,14
CCCCCOc1ccc(/C(C)=N/NC2=NCCN2)cc1,42,4,1,10,-7,6
COc1ccc(-c2cc3nc4n(c(=O)c3s2)CCC4)cc1,-25,9,16,34,-117,24
O=C1NN(c2cccc(Br)c2)C(=O)/C1=C\c1ccc(O)cc1,-11,-11,108*,5,19,6
C[n+]1c2n(c3ccccc31)N=C(c1ccc(Br)cc1)CS2,1,57,18,43,-19,68*
O=C(O)CCCN1C(=O)/C(=C\C(Cl)=C\c2ccccc2)SC1=S,.,-20,79*,.,.,16
CCc1c(C2(O)CCCCC2)[nH]c2c(C(=O)OC)cc(Cl)cc12,.,-1,105*,.,.,-16
CC(C)C[C@H](NC(=O)c1[nH]cnc1C(=O)Nc1ccc(Cl)cc1)C(=O)OC(C)(C)C,-1,55,.,40,-11,-14
COc1ccc(OC)c(NC(=O)Cn2cc(C(=O)c3ccco3)c3ccccc32)c1,-1,-5,-12,13,-19,-2
COc1ccc(-c2cc(C(F)(F)F)nc(S(=O)(=O)CCCC(=O)Nc3cc(C)on3)n2)cc1OC,.,.,.,.,.,8
O=C(NC(c1ccccc1)c1ccccc1)c1ccc(CO)cc1,8,1,4,6,21,-3
CCN(CC)CCNC(=O)c1ccc2c(=O)n(C3CCCC3)c(=S)[nH]c2c1,-30,4,71,18,-61,71*
O=C(N/N=C(\c1ccccc1)c1ccccn1)c1ccccc1Cl,45,94*,25,40,-16,53
Cc1cc(Nc2cccc(F)c2)nc(-c2ccccc2O)n1,-7,1,102*,34,19,-11
Cc1ccc(SC[C@H](C)CN2CC[C@H](C(C)(C)C)CCC2=O)cc1,-2,1,76*,-13,8,9
Oc1ccc(Br)cc1/C=N/NC(=S)NCCc1ccccc1,-7,13,105*,39,-22,11
Cc1cccn2c(=O)c(/C=C(\C#N)S(=O)(=O)c3ccccc3)c(Oc3ccc(Cl)cc3)nc12,11,1,4,15,-14,9
CC(=O)NC(c1ccco1)c1cc(Cl)c2ccc(Cl)nc2c1O (centres undefined),7,-18,28,15,-4,-15
Cc1ccc(OCCSc2nc(NC(C)C)nc(NC(C)C)n2)cc1,-2,39,90*,4,-21,10
N#CC1=C(N)Oc2cc(N)ccc2C1c1cccnc1 (centres undefined),14,-5,-8,-3,-7,-2

# Source: PubChem (several laboratories)
